The list is not random: actives were taken first. Their share in the collection is about 14%.
NS1 inh = blocks influenza NS1 protein function | AID 2326 | Potency, µM (titrated, usually from 46.1 µM), without a hit: top-dose activity, positive = more growth | 270,000 tested, 0.4% active; calls by dose curve; further: potency means the concentration at half of the fitted maximal effect; actives are rising curves; nearly all actives have a fitted effect of over 50% in size
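In this qHTS, NS1 from influenza A is expressed in budding yeast, where it slows growth. Cells are switched from glucose to 2% galactose medium (pH 6.0, -URA), treated with compound, and growth recovery is read at OD600.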
LmPK inh = blocks Leishmania mexicana pyruvate kinase activity | purified LmPK, Kinase-Glo ATP luminescence, 1 h | Q27686 | Potency, µM (titrated, usually from 57.5 µM), for the others: at the top dose activity change, negative = inhibition, most hits filed as inhibitors | AID 1721 | 290,000 tested, 0.37% active; further: potency means the concentration at half of the fitted maximal effect; on the % scale 0 is the no-effect control and ±100 the full control effect
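Pyruvate kinase activity monitored as ATP production (luciferase luminescence). Conditions: 0.1 nM enzyme, 0.5 mM PEP, 0.1 mM ADP, 1 h, RT; normalized against uninhibited and no-enzyme wells.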
Cycloheximide cs = affects cycloheximide protein synthesis inhibition readout, counter-screen; cell reporter, cycloheximide protein synthesis inhibition counterscreen; 300,000 tested, 12% active; max response, %; in the data active means max response mostly above about 13%, no sharp cut-off; inactive means mostly below about 14%; further: read at 38.3 µM for the half of the compounds with a filed dose; 0% is about no effect
Shiga toxin inh = blocks Shiga toxin action in Vero cells; Vero cells, Shiga toxin protein synthesis inhibition reporter; inhibition, % at 38.7 µM; 290,000 tested, 9.2% active; AID 2315; in the data active means inhibition mostly above about 28%, no sharp cut-off; inactive means mostly below about 43%; further: 0% is about no effect
FBPA Giardia inh = blocks Giardia fructose-bisphosphate aldolase activity | purified Giardia FBPA | Potency, µM (doses to about 59.6 µM), inactives show at the highest dose activity, negative = inhibition, usual class: inhibitors | 290,000 tested, 0.71% active | AID 2451; further: potency means the concentration at half of the fitted maximal effect; on the % scale 0 is the no-effect control and ±100 the full control effect; nearly all actives have a fitted effect of over 55% in size
Target sequence (A8B2U2 whole entry, looked up): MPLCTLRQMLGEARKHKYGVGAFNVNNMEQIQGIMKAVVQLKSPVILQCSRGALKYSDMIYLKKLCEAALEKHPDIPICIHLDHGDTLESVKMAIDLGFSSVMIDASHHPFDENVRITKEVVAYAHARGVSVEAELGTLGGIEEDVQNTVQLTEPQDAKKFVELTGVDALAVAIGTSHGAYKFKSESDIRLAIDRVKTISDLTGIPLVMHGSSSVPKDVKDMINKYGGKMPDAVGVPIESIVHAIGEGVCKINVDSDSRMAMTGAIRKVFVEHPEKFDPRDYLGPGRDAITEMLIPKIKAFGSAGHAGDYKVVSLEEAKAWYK
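40 nM FBPA preincubated 10 min at RT with compound (up to 57.5 uM final), then substrate plus GAPDH/TPI/NAD/arsenate coupling and diaphorase/resazurin added. Fluorescence read after 20 min at RT, 525/598 nm.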
Numbers without * were called inactive; u = inconclusive; x = no result shown; [ ] = remark or other dose. Unless noted, the call rests on the fitted dose curve; in most records, active means well fitted curve in the direction sought with a large enough effect; inconclusive means small, poorly fitted or top-dose-only effect, or another doubt; inactive means no such curve, though single readings can be large; an effect the other way counts as inactive or inconclusive.

SMILES	NS1 inh	LmPK inh	Cycloheximide cs	Shiga toxin inh	FBPA Giardia inh
COc1cccc(NC(=O)N2CCC(NC(=O)c3ccco3)CC2)c1	-8%	-4%	-4	-7	2%
COCCCn1c(SCC(=O)N2CCOCC2)nnc1-c1ccco1	-34%	1%	-2	0	1%
O=C(NN=C1CCC(c2ccccc2)CC1)c1ccccc1-n1cccc1 (centres undefined)	17%	-1%	-2	-3	-1%
C=CCN=c1scc(-c2ccco2)n1/N=C/c1ccc(O)c(O)c1O	15%	-3%	2	-10	22µM*
O=C(Nc1ccc2c(c1)OCO2)c1cccs1	-40%	25µM*	61*	197*	-20%
CCCc1cc(=O)n2[nH]c(NCc3c(Cl)cccc3Cl)nc2n1	1%	2%	-1	-14	4%
Cc1ccc(O)c(-c2cc3ccccc3[nH]2)c1	-31%	-4%	28*	33*	u
O=c1[nH]c(=O)n(-c2ccccc2)c(O)c1/C=C1/C(c2ccccc2)=Nc2ccccc21	-31%	4%	48*	30*	0%
Cc1ccc(/C=C/C(=O)N2CCN(S(=O)(=O)c3cccs3)CC2)o1	u	-3%	23*	-4	-4%
OC1CCCN(CC(O)COc2ccc(-c3ccccc3)cc2)C1 (centres undefined)	2%	0%	23*	54*	5%
O=C(NC1CCc2ccccc21)c1cc(COc2cncc(Cl)c2)on1 (centres undefined)	-35%	-11%	57*	67*	x
O=c1cc(CSc2nc3cc(Cl)ccc3o2)nc2sccn12	-93%	2%	-1	-12	u
Cc1ccc(-c2nc(CN(C)C3CCOC3)c(C)o2)s1 (centres undefined)	0%	3%	25*	47	5%
CCCCCOc1ccc(C(O)C(CN2CCOCC2)c2ccccc2)cc1 (centres undefined)	-27%	8%	-1	-3	u
CC(C)c1ccc(NC(=O)c2cccc(Br)c2)cc1	x	10%	36*	119*	u
CC1CC=CC2C1C(=O)N(Cc1ccccc1)C2c1ccc2ccccc2c1Br (centres undefined)	x	x	9	-2	-11%
COc1ccc(C(=O)Nc2ccc(S(=O)(=O)Nc3nccc(C)n3)cc2)cc1[N+](=O)[O-]	14%	3%	-2	x	-9%
O=CC(O)C(O)C(O)C(O)CO (centres undefined)	x	x	-8	1	0%
COC(=O)c1ccc(NC(=O)c2ccccc2N(C)S(=O)(=O)c2ccccc2)cc1	-8%	5%	16*	8	-6%
C/C(Cn1nnc([N+](=O)[O-])n1)=N\NC(=O)c1ccncc1	x	0%	-1	13	20µM*
N#Cc1ccsc1NC(=O)CN1CCN(c2ccccc2O)CC1	-3%	1%	-2	-10	-13%
COc1cccc(-c2ccc(SCC(=O)NC3CCCCC3)nn2)c1	-3%	-5%	20*	14	0%
N/N=C(\Cc1cscn1)c1ccc(O)cc1O	6%	5%	36*	80*	-12%
O=C(NN1CCOCC1)c1cn(-c2ccccc2)nc1-c1cccs1	-8%	4%	5	-6	-1%
N#Cc1ccc(NC(=O)c2cc(-c3cccs3)on2)cc1	2%	-3%	-2	-11	1%
SMILES	NS1 inh	LmPK inh	Cycloheximide cs	Shiga toxin inh	FBPA Giardia inh
O=C(Cc1ccc(Cl)cc1)Nc1ncccn1	5%	0%	-2	-2	5%
Cc1nn(-c2ccccc2)c(N)c1N=Nc1cccc(S(=O)(=O)N2CCOCC2)c1	28%	1%	2	-3	-2%
CCOc1ncccc1C(=O)Oc1ccc2c(c1)OCO2	-52%	-13%	9	33	-2%
CSc1ncc(C(=O)Nc2cccc(C)c2C)c(C)n1	-1%	-1%	1	-2	-4%
CCc1nnc(NC(=O)c2cccnc2)s1	-3%	-6%	-4	-11	-7%
COc1ccc(NC(=S)NC(=O)/C=C/c2ccccc2)cc1	10%	-4%	-2	x	-1%
Cc1ccccc1-c1noc(-c2ccccc2C(=O)NCC2CCCO2)n1 (centres undefined)	-3%	-4%	17	46	3%
Cc1cccc(NC(=O)Cn2nc(-c3cccs3)ccc2=O)c1C	-10%	-3%	-6	12	2%
COc1ccc(N2CS(=O)(=O)/C(=C/N(C)C)C2=O)cc1	12%	-19%	39*	75*	13%
Cc1csc(SCC(=O)NC(=O)NC(C)C)n1	x	3%	1	-6	6%
CCC(C(=O)NCc1ccco1)n1nc(C)n2c(cc3occc32)c1=O (centres undefined)	-2%	-3%	1	-8	6%
CCc1ccc(NC(=O)CCC(=O)Nc2nnc(C(C)C)s2)cc1	11%	6%	1	10	11%
COc1cc(CN(C)Cc2cc(=O)oc3cc(C)c(Cl)cc23)ccc1OC(F)F	-9%	-9%	22	50*	6%
C/C(CC(=O)Nc1cc(C)ccn1)=N\NC(=O)c1ccccc1C	3%	7%	26*	51*	-12%
Cc1ccc(NC(=O)Nc2ncccc2C)cc1	-30%	-15%	63*	106*	-8%
N/C(Cc1cccs1)=N\OC(=O)COc1ccccc1	-4%	-1%	22*	33	2%
CC1CCCCN1Cc1c(O)ccc2c(=O)c(-c3ccc(Br)cc3)coc12 (centres undefined)	-3%	3%	9	23	-1%
COC(=O)C1=C(C)N(CCC2=CCCCC2)C(=O)C1	24%	0%	21*	24	u
COc1cccc(CNC2CCCCCCC2)c1OC	-8%	-2%	-1	-3	u
CCc1ccc(-c2cc(N)n(-c3ccccc3)n2)cc1	x	1%[11.5 µM]	33*	154*	-10%
CN(Cc1c(C(=O)N/N=C/c2cccc(O)c2)nnn1-c1nonc1N)c1ccccc1	-4%	8%	-9	-13	-9%
COc1ccc(NC(=O)CN(C)C(=O)C23CC4CC(CC(C4)C2)C3)cc1	-31%	-5%	-1	-14	-13%
CCOc1ccccc1N=Nc1c(C)[nH]n(C(N)=S)c1=O	-4%	6%	1	-5	6%
O=C1c2ccccc2CN1CCSC(=S)N1CCSCC1	x	1%	48*	157*	8%
CN(C)c1ccc(/C=N/NC(=O)c2ccccc2Cl)cc1	-39%	2%	35*	10	-6%
CN(C)/C=C/C(=O)c1cnc(-c2ccccn2)s1	x	-7%	36*	90*	-3%
O=C(c1sc2cccc(Cl)c2c1Cl)N1CCN(CCc2ccccn2)CC1	-25%	-1%	1	-5	x
CC(=O)c1ccc(NC(=O)Nc2ccc3c(c2)nc(C)n3C)cc1	-1%	-9%	34*	81*	0%
Cc1cccc(NC(=O)CSc2cccc3cccnc23)c1	-44%	-1%	14*	31	8%
C[N+](C)(C)c1ncnc2c1ncn2[C@@H]1CCCCO1	3%	x	x	x	x

Assay outcomes deposited in PubChem BioAssay by National Center for Advancing Translational Sciences (NCATS).
